# According to PubChem BioAssay AID725 (NMMLSC, 2007):
# Screen size: about 1,300 compounds; fewer than 10 were called active. The rule behind the calls is not given here. Only a sample is shown.
# Biological target: N-formyl peptide receptor 2 (Homo sapiens) (UniProt P25090)
# Test: FPRL1 fluorescent ligand binding inhibitors, primary screen, selectivity assay for FPR ligand SAR project, cell-based, flow cytometry, HTS counterscreen (AID 725)
# Conditions: FPRL1-expressing cells, stronger effect = higher value, concentration not given here
# N-formyl peptide receptor 2 (Homo sapiens), sequence (P25090 whole entry, looked up): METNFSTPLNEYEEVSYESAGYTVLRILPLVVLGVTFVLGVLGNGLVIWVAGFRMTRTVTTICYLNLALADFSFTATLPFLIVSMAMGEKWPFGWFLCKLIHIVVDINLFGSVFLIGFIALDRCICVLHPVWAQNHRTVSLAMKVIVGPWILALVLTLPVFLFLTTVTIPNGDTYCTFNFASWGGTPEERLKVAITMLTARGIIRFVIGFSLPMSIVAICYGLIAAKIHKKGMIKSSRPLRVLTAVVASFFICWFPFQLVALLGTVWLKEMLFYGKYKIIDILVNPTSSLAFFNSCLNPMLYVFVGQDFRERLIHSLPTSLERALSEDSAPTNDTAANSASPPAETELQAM
row,Structure (SMILES),inhibition
1,Cc1nnc(N2C(=O)C(=O)/C(=C(/O)c3ccccc3)C2c2ccc(Cl)cc2)s1 (configuration not stated),-5% (inactive)
2,Cc1ccc(/C(O)=C2\C(=O)C(=O)N(CCN3CCOCC3)C2c2cccs2)cc1 (configuration not stated),-5.9% (inactive)
3,COc1ccc(C2C(C(=O)c3cc4ccccc4o3)=C(O)C(=O)N2CCN(C)C)cc1OC (configuration not stated),9.3% (inactive)
4,COc1ccc(CN2CCc3c(c(=O)n4ncc(C(=O)O)c4n3C)C2)cc1,-3.9% (inactive)
5,CCOC(=O)c1sc(N2C(=O)C(=O)/C(=C(/O)c3ccccc3)C2c2ccc(O)c(OC)c2)nc1C (configuration not stated),0.2% (inactive)
6,COc1ccccc1C1SCCN1S(=O)(=O)c1ccc(F)cc1 (configuration not stated),11.3% (inactive)
7,CCc1cc2c(=O)c(-c3ccc4c(c3)OCO4)c(C(F)(F)F)oc2c(CN(C)C)c1O,-3% (inactive)
8,COC(=O)c1c[nH]n2c(=O)c(C(C)C)c(C)nc12,-13.8% (inactive)
9,Cc1sc(NC(=O)C2C3CCC(O3)C2C(=O)O)c(C(N)=O)c1-c1ccc(C(C)C)cc1 (configuration not stated),-4.5% (inactive)
10,COC(=O)c1c(NC(=O)c2cccc(C)c2)sc2c1CCC(C)C2 (configuration not stated),-8.1% (inactive)
11,CCCCCCN1C(=O)C(=O)/C(=C(\O)c2ccccc2)C1c1ccc(C(C)C)cc1 (configuration not stated),-2.5% (inactive)
12,Cc1ccc(C2/C(=C(\O)c3ccc(F)cc3)C(=O)C(=O)N2CCN2CCOCC2)o1 (configuration not stated),5.6% (inactive)
13,Cc1cc(C)c(NC(=O)CSc2nncn3c2cc2occc23)c(C)c1,12% (inactive)
14,O=C(C1=C(O)C(=O)N(CCN2CCOCC2)C1c1cccs1)c1ccco1 (configuration not stated),-2% (inactive)
15,COc1ccc(Br)cc1CNC(=O)Cn1ncc2ccccc21,-17.2% (inactive)
16,O=C1C(=O)N(CCCN2CCOCC2)C(c2ccc(Cl)cc2)/C1=C(\O)c1ccccc1 (configuration not stated),6.2% (inactive)
17,Cc1ccc(C2/C(=C(\O)c3ccc(Cl)cc3)C(=O)C(=O)N2CCN2CCOCC2)cc1 (configuration not stated),0.3% (inactive)
18,COc1ccccc1NC(=O)CSc1nncn2c1cc1occc12,34.6% (active)
19,CCOC(=O)c1c(NC(=O)c2csc3c2CCCC3)sc2c1CCCC2,-7% (inactive)

row,Structure (SMILES),inhibition
1,COc1cc(C)nc(N(CCC(C)C)S(=O)(=O)c2ccc(C)cc2)n1,-7.7% (inactive)
2,CCOC(=O)c1cc(C(C)C)sc1NC(=O)CCCC(=O)O,-4.7% (inactive)
3,Cc1ccc2c(c1)oc(=O)n2C(=O)COc1ccccc1,4.9% (inactive)
4,CCCCn1c(=O)c2oc3ccccc3c2n(Cc2ccccc2F)c1=O,-2.7% (inactive)
5,Cc1onc(-c2ccccc2Cl)c1C(=O)NC1CCCCC1,4.7% (inactive)
6,CCOc1ccc(N(C)C(=O)[C@H]2[C@@H]3C[C@@H]4[C@H]2C(=O)O[C@@H]4C3)cc1,19.5% (inactive)
7,Cc1nnc(N2C(=O)C(O)=C(C(=O)c3ccco3)C2c2ccc(Cl)cc2)s1 (configuration not stated),0.1% (inactive)
8,CCCCn1c(=O)c2c(nc3n2CCN3Cc2ccco2)n(C)c1=O,-0.5% (inactive)
9,COCCCN1C(=O)C(=O)/C(=C(/O)c2ccccc2)C1c1ccc(Br)cc1 (configuration not stated),3.8% (inactive)
10,Cc1cc(C)cc(N2C(=O)CSC2c2c(F)cccc2Cl)c1 (configuration not stated),-8.8% (inactive)
11,COc1ccc(C2SCC(=O)N2c2ccccc2)cc1 (configuration not stated),0% (inactive)
12,CCOC(=O)N1CCC(c2cc(=O)n3[nH]cc(C(=O)Nc4ccc(OCC)cc4)c3n2)CC1,-5.2% (inactive)
13,CN1C(=O)C2(/C(=C(/O)c3ccccc3)C(=O)C(=O)N2CC2CCCO2)c2ccccc21 (configuration not stated),-3.7% (inactive)
14,Cc1cccc(C(=O)N2c3ncnn3C(c3ccccc3)CC2c2ccccc2)c1 (configuration not stated),-15.7% (inactive)
15,CC(C)c1ccc(CN(Cc2ccco2)C(=O)c2ccc(F)cc2)cc1,-3.3% (inactive)
16,COc1cc(C2C(C(=O)c3cc4ccccc4o3)=C(O)C(=O)N2CCN(C)C)ccc1O (configuration not stated),-0.3% (inactive)
17,Cc1ccc(OC(=O)c2ccc(N3C(=O)c4cccc(N)c4C3=O)cc2)cc1C,-3.5% (inactive)
18,Cc1cc(C)cc(N2C(=O)CSC2c2ccccc2Br)c1 (configuration not stated),-7.5% (inactive)
19,COc1ccc(Br)cc1CNC(=O)Cn1c(=O)oc2ccccc21,-20.3% (inactive)

row,Structure (SMILES),inhibition
1,CCOC(=O)c1cnn2c(=O)c3c(n(CC)c12)CCN(Cc1ccc(OC)cc1)C3,1.3% (inactive)
2,Cc1cccc(N2C(=O)CSC2c2ccc(Br)cc2)c1 (configuration not stated),-3.9% (inactive)
3,Cc1ccc(N2C(=O)CSC2c2ccc(C(C)(C)C)cc2)cc1C (configuration not stated),-24.8% (inactive)
4,COc1ccc(C2/C(=C(/O)c3ccccc3)C(=O)C(=O)N2c2ccc(F)cc2)c(OC)c1 (configuration not stated),3.6% (inactive)
5,COC(=O)c1ccc(-c2ccco2)n1CC(=O)Nc1c(C)cc(C)cc1C,-13.6% (inactive)
6,CCOC(=O)c1c(NC(=O)C2C3CCC(O3)C2C(=O)O)sc2c1CCC(CC)C2 (configuration not stated),0.3% (inactive)
7,CCN(CC)C(=O)c1c(NC(=O)c2ccccc2F)sc2c1CCC(C)C2 (configuration not stated),2.2% (inactive)
8,O=C(c1ccc(Br)cc1)N(Cc1ccco1)Cc1ccccc1F,27.5% (inactive)
9,COC(=O)c1c(NC(=O)c2ccc(F)cc2)sc(C)c1C,-4.9% (inactive)
10,COc1ccc(C2C(C(=O)c3cc4ccccc4o3)=C(O)C(=O)N2c2nccs2)cc1 (configuration not stated),1% (inactive)
11,CCc1c(C)nc2c(-c3ccc(OC)c(OC)c3)c(C)[nH]n2c1=O,-1.3% (inactive)
12,Cc1cccc(C(CC(=O)O)NS(=O)(=O)c2ccc(C)cc2C)c1 (configuration not stated),-12.7% (inactive)
13,CCOC(=O)c1c(NC(=O)c2ccccc2C)sc2c1CCC(CC)C2 (configuration not stated),-9.3% (inactive)
14,CCOC(=O)c1c(NC(=O)c2cccc(Cl)c2)sc(C)c1C,6.4% (inactive)
15,O=C(c1ccccc1Br)N(Cc1ccc(F)cc1)Cc1ccco1,-2% (inactive)
16,O=C(C1=C(O)C(=O)N(CCN2CCOCC2)C1c1cccnc1)c1cccs1 (configuration not stated),-0.7% (inactive)
17,CCc1nn(Cc2ccccc2F)c(=O)c2cc3cc(C)ccc3n12,-0.2% (inactive)
18,CCN(CC)C(=O)c1c(NC(=O)c2cccc(C)c2)sc2c1CCCCC2,0.5% (inactive)
19,O=C1C(=O)N(CCN2CCOCC2)C(c2ccncc2)/C1=C(\O)c1ccccc1 (configuration not stated),0.7% (inactive)
